Screens from PubChem BioAssay.
Rows were chosen to be rich in hits. Some 8% of all compounds tested hit in one or more screens of this group.
HCMV antiviral = qHTS Assay for inhibitors of the human cytomegalovirus (HCMV); AID 1259415, 2018; 4.5% of 410,000 active; HFF cells, HCMV-luciferase reporter, 72 h; hits give low values; activity change, negative = inhibition, % at 57.5 µM; in the data active = activity change below about -60%; inconclusive = no clear call, values can overlap the other calls; inactive = above about -39%; also: % is scaled to controls: 0 for no effect and ±100 for the full control effect
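Cell-based, HFFs, 1000 cells/well, 16 h 37C; cpds in DMSO + HCMV-luc, MOI 1 PFU/cell; 72 h 37C; OneGlo luminescence after 5 min RT; norm. to buffer vs Salinomycin 10uM.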
FMDV inh = High Throughput Screening for Foot and Mouth Disease Virus Antivirals; FMDV antiviral cell-based qHTS; Potency, µM (doses to about 57.9 µM), without a hit: at the highest dose activity change, negative = inhibition, hits mostly inhibitors; 1.2% of 410,000 active; calls by dose curve; tested in HEK293T cells; also: read-out not given here; potency is read from the fitted curve at half-maximal effect; % is scaled to controls: 0 for no effect and ±100 for the full control effect; nearly all actives have a fitted effect of over 45% in size
SARS PLpro yeast = qHTS of Yeast-based Assay for SARS-CoV PLP. S. cerevisiae expressing SARS-CoV PLpro, growth rescue. Potency, µM (doses to about 32.9 µM), for the others: at the top dose activity, positive = growth rescue, most hits filed as activators. 0.19% of 330,000 active; calls by dose curve; also: potency is read from the fitted curve at half-maximal effect; 0% is about no effect; nearly all actives have a fitted effect of over 55% in size
Lassa entry inh = qHTS for Inhibitors of binding or entry into cells for Lassa Virus | Lassa virus pseudotype entry inhibition, cell reporter | Potency, µM (top dose mostly 37.9 µM), inactives show at the top dose activity change, negative = inhibition, actives largely listed as inhibitors | 1.2% of 300,000 active; calls by dose curve; tested in HEK293 cells; also: potency is read from the fitted curve at half-maximal effect; % is scaled to controls: 0 for no effect and ±100 for the full control effect; nearly all actives have a fitted effect of over 50% in size
HCV inh = qHTS Assay for Inhibitors of Hepatitis C Virus (HCV); Huh7.5.1 HCVcc-Cre infection, luciferase reporter, 44 h; Potency, µM (doses to about 41.8 µM), for the others: at the top dose activity change, negative = inhibition, most hits filed as inhibitors; 3.4% of 340,000 active; AID 651820, 2012; active = well fitted inhibition curve with a large enough effect; inconclusive = small, poorly fitted or top-dose-only effect, or another doubt; inactive = no such curve, though single readings can be large or run the other way; also: potency is read from the fitted curve at half-maximal effect; % is scaled to controls: 0 for no effect and ±100 for the full control effect
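Whole-lifecycle infectious HCVcc-Cre system; cells 1,000/well, compound then virus (~0.5 moi) added 4 h after plating, 44 h culture. Luciferase read 15 sec following 15 min substrate incubation, room temp.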
MARV entry inh = qHTS for inhibitors of binding or entry into cells for Marburg Virus; Marburg virus pseudotyped entry inhibition, cell reporter; 1.8% of 300,000 active; Potency, µM (series often up to 37.8 µM), inactives show at the highest dose activity change, negative = inhibition, most hits filed as inhibitors; AID 540276, 2011; calls by dose curve; tested in HEK293 cells; also: potency is read from the fitted curve at half-maximal effect; % is scaled to controls: 0 for no effect and ±100 for the full control effect
Numbers without * were called inactive; ? = inconclusive; . = no result shown; + = active, no number; ! = a repeat was not active; [ ] = dose if it differs, or a comment.

SMILES	HCMV antiviral	FMDV inh	SARS PLpro yeast	Lassa entry inh	HCV inh	MARV entry inh
Nc1ncnc2nn(C3OC(CO)C(O)C3O)nc12 (stereo not given)	-13.9	-24.1%	.	.	.	.
CCN(CC)S(=O)(=O)c1ccc2c(c1)N(CC(=O)NCc1ccccc1)C(=O)C1CCCCN21 (stereo not given)	7.2	0.0%	.	?	.	.
COC(=O)c1ccc(CN2C(=O)[C@]3(OCCC=C[C@@H]3C)c3c(Br)cccc32)cc1	.	.	.	.	.	-6.9%[14.2 µM]
CCC(=NCCc1c[nH]c2ccccc12)c1c(O)n(-c2ccc(C)cc2)c(=O)[nH]c1=O	-4.5	-8.6%	-11.4%	1.84µM*	-0.6%	?
COc1cccc(/C=N/Nc2nnc(C)n2N)c1O	8.5	-5.0%	-5.3%	9.2%[46.1 µM]	16.3%	?
Cc1ccc2c(=O)cc(C(=O)N(Cc3ccc(N(C)C)cc3)C3CCS(=O)(=O)C3)oc2c1 (stereo not given)	-21.3	-14.0%	.	-21.3%[46.1 µM]	.	-9.7%[46.1 µM]
CN(C)c1nc(OCCOC(=O)c2ccccc2)nc(N(C)C)n1	-19.5	-0.8%	14.3%	-9.4%	25.1µM*	-0.3%
O[C@H](CN1CCN(c2cccc(Cl)c2)CC1)C(c1ccccc1)c1ccccc1	.	.	.	.	.	21.7%
COc1cc2c(ccc3cc(OC)c(OC)c(O)c32)cc1O	-104.8*	-1.3%	0.7%	.	?	.
CCCCOc1ccc(CNC(=O)C2CCN(c3nnc(-n4cccc4CNc4ccc(C)cc4)s3)CC2)cc1	5.9	-12.2%	.	.	.	-2.2%[46.1 µM]
CCOC(=O)c1[nH]c(C)c(CCC(=O)N2CCN(c3cc(C)ccc3C)CC2)c1C	-24.5	?	.	?	.	.
C[C@H]1CC[C@H]2C(=O)NC[C@H](O)CN2[C@H]1c1ccc(Br)cc1	.	.	.	.	.	-9.5%[14.2 µM]
CC(=O)N1CCN2C(=O)C1CCCC(=O)c1cc(C(C)C)ccc12 (stereo not given)	-67.4*	19.2%	0.6%	7.3%	19.9%	0.4%
CCOc1ccccc1Cn1c(=O)sc2ccccc21	-66.1*	-14.2%	-2.1%	8.0%	10.1%	-28.0%[46.1 µM]
c1ccc(Sc2cccc3ccccc23)c(CNC2=NCCN2)c1	-67.3*	?	-80.1%	7.9%	?	6.1%
NC(=O)C1Cc2ccccc2CN1C(=O)c1cc(C2CC2)nn1-c1ccccc1 (stereo not given)	-76.9*	-22.4%	0.3%	.	?	.
O=C(Nc1ccccc1)C12CC3CC(C1)CC(n1cnc([N+](=O)[O-])n1)(C3)C2	5.3	-1.6%	-6.1%	6.2%	19.9%	-9.7%
COc1cc(C(=O)OCc2cc3ccccc3[nH]c2=O)cc(OC)c1OC	-86.1*	27.9%	4.4%	-23.5%	-3.0%	2.0%
COc1ccc2nc(S(=O)Cc3ncc(C)c(OC)c3C)[nH]c2c1 (stereo not given)	66.0	-20.8%	3.4%	-28.3%	2.24µM*!	-1.3%
CN1CCC(N(C)S(=O)(=O)c2ccc(NC(=O)c3ccc(S(=O)(=O)N(C)C)cc3)cc2)CC1	-24.0	-13.9%	-0.8%	?	?	?
COc1ccc(C(=O)NCC(C)(C)N2CCOCC2)cc1S(=O)(=O)NCc1ccc(Cl)cc1	-67.2*	-4.1%	.	.	?	.
Cc1c(C(=O)Nc2ccc(S(=O)(=O)N(C)C3CCN(C)CC3)cc2)oc2ccccc12	?	-22.8%	-10.3%	?	6.31µM*	-102.3%
CSc1ncc(Cl)c(C(=O)Nc2nnc(SC)s2)n1	-3.5	-22.9%	-2.3%	15.5%	5.7%	-0.9%
Fc1c(F)c(F)c(N/N=C/c2c[nH]c3ccccc23)c(F)c1F	-65.4*	6.7%	-104.1%	-18.5%	?	?
Cc1ccc(C)c(NC(=O)CCc2c(C)nn(-c3ccc(N4CCCC4)nn3)c2C)c1	-13.5	-7.4%	.	2.0%[46.1 µM]	.	.
COc1ccc(Nc2c3c(nc4ccccc24)CCC3)c(OC)c1	?	-22.8%	-2.4%	?	?	?
COc1ccccc1-n1c(SCC(=O)NCc2ccc3c(c2)OCO3)nc2cc([N+](=O)[O-])ccc21	-10.9	1.5%	6.3%	?	25.1µM*	24.3%
CCCCNC(=O)C1c2cc(OC)c(OC)cc2C(=O)N(C)C1c1ccc(OC)cc1 (stereo not given)	-99.9*	9.0%	10.3%	-16.2%	-7.9%	15.2%[46.1 µM]
CCOC(=O)C1(CCCc2ccccc2)CCN(Cc2nccn2CC)CC1	?	?	0.3%	?	10µM*	?
